# From the supplement of paper PMC4466140
# How the values were obtained:
# Assay in all cases: SPOT peptide array binding signal intensity (averaged, normalized) (arbitrary units (background-subtracted, floor 0; scale differs between SH3 domains)); higher = stronger binding of the SH3 domain to the peptide
# [1] = target: AgAbp1
# Summary of the method: (§1)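 Binding signal is given in arbitrary units that differ between domains and is the normalized, background-subtracted spot intensity averaged across replicates. Each GST-SH3 fusion from one of four yeast species was made in E. coli BL21(DE3), purified on glutathione Sepharose and incubated at 10 μg/ml overnight at 4°C on cellulose-bound synthetic 15-mer peptides in which cysteines were replaced by serines. Detection used anti-GST antibody, an HRP anti-mouse secondary and luminol, followed by imaging and Genespotter quantification.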
# [2] = target: AgBbc1
# Summary of the method: as §1
# [3] = target: AgBem1-D1
# Summary of the method: as §1
# [4] = target: AgBzz1-D1
# Summary of the method: as §1
# [5] = target: AgBzz1-D2
# Summary of the method: as §1
# [6] = target: AgCyk3
# Summary of the method: as §1
# [7] = target: AgFus1
# Summary of the method: as §1
# [8] = target: AgHof1
# Summary of the method: as §1
# [9] = target: AgHse1
# Summary of the method: as §1
# [10] = target: AgLsb1
# Summary of the method: as §1
# [11] = target: AgLsb4
# Summary of the method: as §1
# [12] = target: AgMyo5
# Summary of the method: as §1
# [13] = target: AgNbp2
# Summary of the method: as §1
# [14] = target: AgRvs167
# Summary of the method: as §1
# [15] = target: AgSho1
# Summary of the method: as §1
# [16] = target: AgSla1-D1-D2
# Summary of the method: as §1
# [17] = target: AgSla1-D3
# Summary of the method: as §1
# [18] = target: CaAbp1-D1
# Summary of the method: as §1
# [19] = target: CaAbp1-D2
# Summary of the method: as §1
# [20] = target: CaBbc1
# Summary of the method: as §1
# [21] = target: CaBem1-D1
# Summary of the method: as §1
# [22] = target: CaBzz1-D1
# Summary of the method: as §1
# [23] = target: CaBzz1-D2
# Summary of the method: as §1
# [24] = target: CaCyk3
# Summary of the method: as §1
# [25] = target: CaFus1
# Summary of the method: as §1
# [26] = target: CaHof1
# Summary of the method: as §1
# [27] = target: CaHse1
# Summary of the method: as §1
# [28] = target: CaLsb1
# Summary of the method: as §1
# [29] = target: CaLsb4
# Summary of the method: as §1
# [30] = target: CaMyo5
# Summary of the method: as §1
# [31] = target: CaNbp2
# Summary of the method: as §1
# [32] = target: CaRvs167
# Summary of the method: as §1
# [33] = target: CaRvs167-3
# Summary of the method: as §1
# [34] = target: CaSho1
# Summary of the method: as §1
# [35] = target: CaSla1-D1-D2
# Summary of the method: as §1
# [36] = target: CaSla1-D3
# Summary of the method: as §1
# [37] = target: ScAbp1
# Summary of the method: as §1
# [38] = target: ScBbc1
# Summary of the method: as §1
# [39] = target: ScBem1-D1
# Summary of the method: as §1
# [40] = target: ScBzz1-D1
# Summary of the method: as §1
# [41] = target: ScBzz1-D2
# Summary of the method: as §1
# [42] = target: ScCyk3
# Summary of the method: as §1
# [43] = target: ScFus1
# Summary of the method: as §1
# [44] = target: ScHof1
# Summary of the method: as §1
# [45] = target: ScHse1
# Summary of the method: as §1
# [46] = target: ScLsb1
# Summary of the method: as §1
# [47] = target: ScLsb2
# Summary of the method: as §1
# [48] = target: ScLsb3
# Summary of the method: as §1
# [49] = target: ScLsb4
# Summary of the method: as §1
# [50] = target: ScMyo3
# Summary of the method: as §1
# [51] = target: ScMyo5
# Summary of the method: as §1
# [52] = target: ScNbp2
# Summary of the method: as §1
# [53] = target: ScPex13
# Summary of the method: as §1
# [54] = target: ScRvs167
# Summary of the method: as §1
# [55] = target: ScSho1
# Summary of the method: as §1
# [56] = target: ScSla1-D1-D2
# Summary of the method: as §1
# [57] = target: ScSla1-D3
# Summary of the method: as §1
# [58] = target: SpAbp1-D1
# Summary of the method: as §1
# [59] = target: SpBbc1
# Summary of the method: as §1
# [60] = target: SpBzz1-D1
# Summary of the method: as §1
# [61] = target: SpBzz1-D2
# Summary of the method: as §1
# [62] = target: SpCyk3
# Summary of the method: as §1
# [63] = target: SpHof1
# Summary of the method: as §1
# [64] = target: SpHof1-2
# Summary of the method: as §1
# [65] = target: SpHof1-3
# Summary of the method: as §1
# [66] = target: SpHse1
# Summary of the method: as §1
# [67] = target: SpLsb1
# Summary of the method: as §1
# [68] = target: SpLsb4
# Summary of the method: as §1
# [69] = target: SpMyo1
# Summary of the method: as §1
# [70] = target: SpNbp2
# Summary of the method: as §1
# [71] = target: SpPex13
# Summary of the method: as §1
# [72] = target: SpRvs167
# Summary of the method: as §1
# [73] = target: SpSla1-D1-D2
# Summary of the method: as §1
# [74] = target: SpSla1-D3
# Summary of the method: as §1
binder,measurement,setting,value
PPLPRAPPVPPATFE,SPOT peptide array binding signal intensity,[1],16
same,SPOT peptide array binding signal intensity,[2],0.5
same,SPOT peptide array binding signal intensity,[3],40.5
same,SPOT peptide array binding signal intensity,[4],18
same,SPOT peptide array binding signal intensity,[5],≤ 0
same,SPOT peptide array binding signal intensity,[6],0.5
same,SPOT peptide array binding signal intensity,[7],≤ 0
same,SPOT peptide array binding signal intensity,[8],43.2
same,SPOT peptide array binding signal intensity,[9],15
same,SPOT peptide array binding signal intensity,[10],17.2
same,SPOT peptide array binding signal intensity,[11],≤ 0
same,SPOT peptide array binding signal intensity,[12],434
same,SPOT peptide array binding signal intensity,[13],107
same,SPOT peptide array binding signal intensity,[14],≤ 0
same,SPOT peptide array binding signal intensity,[15],6
same,SPOT peptide array binding signal intensity,[16],5
same,SPOT peptide array binding signal intensity,[17],≤ 0
same,SPOT peptide array binding signal intensity,[18],21.5
same,SPOT peptide array binding signal intensity,[19],20
same,SPOT peptide array binding signal intensity,[20],79.2
same,SPOT peptide array binding signal intensity,[21],23
same,SPOT peptide array binding signal intensity,[22],243
same,SPOT peptide array binding signal intensity,[23],39.5
same,SPOT peptide array binding signal intensity,[24],1.5
same,SPOT peptide array binding signal intensity,[25],47
same,SPOT peptide array binding signal intensity,[26],1.5
same,SPOT peptide array binding signal intensity,[27],≤ 0
same,SPOT peptide array binding signal intensity,[28],≤ 0
same,SPOT peptide array binding signal intensity,[29],≤ 0
same,SPOT peptide array binding signal intensity,[30],104
same,SPOT peptide array binding signal intensity,[31],1100
same,SPOT peptide array binding signal intensity,[32],≤ 0
same,SPOT peptide array binding signal intensity,[33],≤ 0
same,SPOT peptide array binding signal intensity,[34],14
same,SPOT peptide array binding signal intensity,[35],2
same,SPOT peptide array binding signal intensity,[36],1
same,SPOT peptide array binding signal intensity,[37],4.5
same,SPOT peptide array binding signal intensity,[38],≤ 0
same,SPOT peptide array binding signal intensity,[39],≤ 0
same,SPOT peptide array binding signal intensity,[40],4.5
same,SPOT peptide array binding signal intensity,[41],≤ 0
same,SPOT peptide array binding signal intensity,[42],≤ 0
same,SPOT peptide array binding signal intensity,[43],11
same,SPOT peptide array binding signal intensity,[44],241
same,SPOT peptide array binding signal intensity,[45],≤ 0
same,SPOT peptide array binding signal intensity,[46],1
same,SPOT peptide array binding signal intensity,[47],11
same,SPOT peptide array binding signal intensity,[48],84
same,SPOT peptide array binding signal intensity,[49],≤ 0
same,SPOT peptide array binding signal intensity,[50],1100
same,SPOT peptide array binding signal intensity,[51],463
same,SPOT peptide array binding signal intensity,[52],200
same,SPOT peptide array binding signal intensity,[53],95
same,SPOT peptide array binding signal intensity,[54],33.5
same,SPOT peptide array binding signal intensity,[55],81
same,SPOT peptide array binding signal intensity,[56],≤ 0
same,SPOT peptide array binding signal intensity,[57],≤ 0
same,SPOT peptide array binding signal intensity,[58],7
same,SPOT peptide array binding signal intensity,[59],1
same,SPOT peptide array binding signal intensity,[60],566
RPVPPPPPMRTTTEG,SPOT peptide array binding signal intensity,[1],18
same,SPOT peptide array binding signal intensity,[2],814
same,SPOT peptide array binding signal intensity,[3],201
same,SPOT peptide array binding signal intensity,[4],156
same,SPOT peptide array binding signal intensity,[5],14.5
same,SPOT peptide array binding signal intensity,[6],14
same,SPOT peptide array binding signal intensity,[7],63
same,SPOT peptide array binding signal intensity,[8],61.8
same,SPOT peptide array binding signal intensity,[9],144
same,SPOT peptide array binding signal intensity,[10],303
same,SPOT peptide array binding signal intensity,[11],1760
same,SPOT peptide array binding signal intensity,[12],41.2
same,SPOT peptide array binding signal intensity,[13],3100
same,SPOT peptide array binding signal intensity,[14],1050
same,SPOT peptide array binding signal intensity,[15],136
same,SPOT peptide array binding signal intensity,[16],1
same,SPOT peptide array binding signal intensity,[17],108
same,SPOT peptide array binding signal intensity,[18],364
same,SPOT peptide array binding signal intensity,[19],60.5
same,SPOT peptide array binding signal intensity,[20],553
same,SPOT peptide array binding signal intensity,[21],166
same,SPOT peptide array binding signal intensity,[22],3990
same,SPOT peptide array binding signal intensity,[23],1260
same,SPOT peptide array binding signal intensity,[24],387
same,SPOT peptide array binding signal intensity,[25],548
same,SPOT peptide array binding signal intensity,[26],40
same,SPOT peptide array binding signal intensity,[27],405
same,SPOT peptide array binding signal intensity,[28],1
same,SPOT peptide array binding signal intensity,[29],2480
same,SPOT peptide array binding signal intensity,[30],54
same,SPOT peptide array binding signal intensity,[31],1490
same,SPOT peptide array binding signal intensity,[32],1460
same,SPOT peptide array binding signal intensity,[33],0.75
same,SPOT peptide array binding signal intensity,[34],650
same,SPOT peptide array binding signal intensity,[35],1590
same,SPOT peptide array binding signal intensity,[36],928
same,SPOT peptide array binding signal intensity,[37],21
same,SPOT peptide array binding signal intensity,[38],64.8
same,SPOT peptide array binding signal intensity,[39],≤ 0
same,SPOT peptide array binding signal intensity,[40],177
same,SPOT peptide array binding signal intensity,[41],14.5
same,SPOT peptide array binding signal intensity,[42],8.5
same,SPOT peptide array binding signal intensity,[43],180
same,SPOT peptide array binding signal intensity,[44],46.2
same,SPOT peptide array binding signal intensity,[45],63
same,SPOT peptide array binding signal intensity,[46],180
same,SPOT peptide array binding signal intensity,[47],434
same,SPOT peptide array binding signal intensity,[48],4080
same,SPOT peptide array binding signal intensity,[49],3130
same,SPOT peptide array binding signal intensity,[50],569
same,SPOT peptide array binding signal intensity,[51],239
same,SPOT peptide array binding signal intensity,[52],4580
same,SPOT peptide array binding signal intensity,[53],1500
same,SPOT peptide array binding signal intensity,[54],3300
same,SPOT peptide array binding signal intensity,[55],616
same,SPOT peptide array binding signal intensity,[56],1870
same,SPOT peptide array binding signal intensity,[57],222
same,SPOT peptide array binding signal intensity,[58],95.5
same,SPOT peptide array binding signal intensity,[59],40.5
same,SPOT peptide array binding signal intensity,[60],1370
same,SPOT peptide array binding signal intensity,[61],88
same,SPOT peptide array binding signal intensity,[62],112
same,SPOT peptide array binding signal intensity,[63],111
same,SPOT peptide array binding signal intensity,[64],110
same,SPOT peptide array binding signal intensity,[65],966
same,SPOT peptide array binding signal intensity,[66],147
same,SPOT peptide array binding signal intensity,[67],161
same,SPOT peptide array binding signal intensity,[68],4570
same,SPOT peptide array binding signal intensity,[69],333
same,SPOT peptide array binding signal intensity,[70],191
same,SPOT peptide array binding signal intensity,[71],150
same,SPOT peptide array binding signal intensity,[72],2150
same,SPOT peptide array binding signal intensity,[73],86
same,SPOT peptide array binding signal intensity,[74],33.5
